Source: PubChem BioAssay
Cdc42 wt GTP: modulators of GTP binding to wildtype Cdc42, primary screen, biochemical, multiplex bead flow cytometry, Bodipy-GTP. percent activity (GTP binding), % at 10 µM. Cell division control protein 42 homolog (Homo sapiens), P60953. GST-Cdc42 beads; actives lie on both sides. actives 0.2% (n = 190,000);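 active = percent activity GTP binding at least 20 points away from the 100% baseline, either down as inhibitor or up as activator; inconclusive = compound flagged as likely green fluorescent from well-wide comparison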;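 also: median bead fluorescence of bound Bodipy-FL-GTP at 100 nM; 0% = excess unlabeled GTP control and 100% = no compound control; below 100% means less GTP binding so inhibitor and above means activator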
Target sequence (P60953 whole entry, looked up): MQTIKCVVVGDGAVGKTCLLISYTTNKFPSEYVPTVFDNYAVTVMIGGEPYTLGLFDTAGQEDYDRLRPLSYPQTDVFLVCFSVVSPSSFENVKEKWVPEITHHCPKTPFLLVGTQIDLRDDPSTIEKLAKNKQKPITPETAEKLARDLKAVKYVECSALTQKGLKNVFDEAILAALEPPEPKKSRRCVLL
Rab7 wt GTP bind: modulators of GTP binding to Rab7, primary screen, biochemical, wildtype, multiplex bead flow cytometry. GST-Rab7 beads, fluorescent GTP binding; actives lie on both sides; untreated = 100%, excess cold GTP = 0%. GTP binding activity (percent of control), % at 10 µM. Rab7 GTPase wild type (dog), Bodipy-FL-GTP binding. AID 758, 2007. actives 0.055% (n = 190,000);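 active = fluorescent GTP binding to Rab7 beads changed by at least 20 points from the 100% baseline, either direction, mostly lower; inconclusive = compound itself probably fluorescent, or too few beads counted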;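 also: median green fluorescence of bound Bodipy-FL-GTP per Rab7 bead population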
Rac1 wt modul: wildtype Rac1 GTP binding modulators, primary screen, biochemical, GST-Rac1 beads, flow cytometry, multiplex; Ras-related C3 botulinum toxin substrate 1 (Homo sapiens), P63000; fluorescent GTP binding; actives lie on both sides; 0 = cold GTP competed, 100 = untreated; GTP binding activity (% of control), % at 10 µM; actives 0.27% (n = 190,000); AID 757, 2007;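 active = GTP binding activity at least 20 points away from the 100% control level, either lower or higher; inconclusive = compound flagged as likely green fluorescent, judged across all proteins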
Rab2A wt mod: modulators of GTP binding to Rab2A wildtype, primary screen, biochemical, dog, bead-based flow cytometry, multiplex; GTP binding activity, % at 10 µM; GST-Rab2 wt beads, Bodipy-GTP binding; AID 760, 2007; actives 0.19% (n = 190,000);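 active = GTP binding activity at least 20 points away from 100%, either lowered or raised; inconclusive = signal likely due to the compound's own green fluorescence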;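 also: 0% = beads with excess unlabeled GTP and 100% = no-compound control corrected for plate trend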
Rac1 mut GTP: GTP binding modulators of activated mutant Rac1, primary screen, biochemical, bead-based flow cytometry, multiplex, fluorescent GTP | GST-Rac1 activated beads; actives lie on both sides; 100% means binding = to untreated wells | percent activity (GTP binding), % at 10 µM | actives 0.11% (n = 190,000) | AID 764, 2007;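 active = GTP binding at least 20 percentage points away from the 100% baseline, in either direction, so actives lie on both sides; inconclusive = Compound likely fluorescent itself, or too few beads counted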
HRas wt GTP bind: modulators of GTP binding to HRas wildtype, primary screen, biochemical, bead-based flow cytometry, multiplex. GTPase HRas (Homo sapiens), P01112. actives 0.14% (n = 190,000). GST-Ras wt beads, Bodipy-FL-GTP binding; actives lie on both sides. GTP binding activity, % at 10 µM;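 active = GTP binding activity at least 20% away from the 100% baseline, either lowered as inhibitor or raised as activator; inconclusive = flagged as likely green fluorescent, judged across all proteins in the well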;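 also: 0% = unlabeled GTP competition control and 100% = no-compound control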
Target sequence (P01112 whole entry, looked up): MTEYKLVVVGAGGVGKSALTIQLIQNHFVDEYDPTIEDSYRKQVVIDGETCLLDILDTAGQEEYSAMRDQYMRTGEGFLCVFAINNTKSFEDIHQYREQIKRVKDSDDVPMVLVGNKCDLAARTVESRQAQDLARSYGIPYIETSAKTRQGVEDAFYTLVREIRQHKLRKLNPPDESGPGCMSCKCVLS
* = called active by the depositor; ? = inconclusive; / = no result shown; [ ] = dose if it differs, or a comment. Most compounds without a hit are left out; they make up all but 0.4% or so of the library.

SMILES | Cdc42 wt GTP | Rab7 wt GTP bind | Rac1 wt modul | Rab2A wt mod | Rac1 mut GTP | HRas wt GTP bind
CCN(CC)S(=O)(=O)c1ccc(C(=O)Oc2cc(C)[nH]c(=O)c2[N+](=O)[O-])cc1 | 94 | 104 | 96 | 100 | 97 | 96
Cc1[nH]n(-c2nc(-c3ccc(Cl)cc3)cs2)c(=O)c1N=Nc1ccc(O)cc1 | 92 | 92 | 95 | 92 | 91 | 94
COc1ccc(C(=O)Nc2nc3ccccc3[nH]2)cc1S(=O)(=O)N1CCOCC1 | 78* | 82 | 82 | 77* | 90 | 80
COc1cccc(NC(=O)CSc2nc3c([nH]c4ccccc43)c(=O)n2C)c1 | 113 | 115 | 123*[activator] | 116 | 99 | 112
O=C1CC(c2ccc(F)cc2)Sc2ccccc2N1 (stereo unspecified) | 116 | 111 | 129*[activator] | 106 | 109 | 114
O=C(O)C1=C[C@H](c2ccc(C(F)(F)F)cc2)C[C@H](OCc2ccc(CO)cc2)O1 | 74* | 90 | 77* | 76* | 76* | 80
O=C(O)c1ccccc1C(=O)NCc1cccnc1 | 99 | 97 | 104 | 100 | 102 | 101
Cn1c(NCc2ccccc2)nc2c1c(=O)n(Cc1ccc(Br)cc1)c(=O)n2C | 98 | 102 | 100 | 103 | 98 | 100
CCN(C(=O)COC(=O)/C=C/c1ccc(O)c(OC)c1)C1CCS(=O)(=O)C1 (stereo unspecified) | 97 | 99 | 100 | 93 | 98 | 99
CC1=NN(c2ccc(Cl)c(C(=O)O)c2)C(=O)/C1=C\c1ccc(-c2ccc(C(=O)O)cc2)o1 | 87 | 91 | 89 | 88 | 87 | 90
COc1ccc(/C=N/Nc2ncnc3sc(C)c(C)c23)cc1 | 93 | 97 | 96 | 96 | 95 | 96
Cc1ccc(NC(=S)N=Nc2c(O)[nH]c3ccccc23)cc1 | 86 | 87 | 84 | 84 | 89 | 87
COc1ccc(NC(=O)CN(C)C2CCCCC2)c([N+](=O)[O-])c1 | 98 | 97 | 100 | 97 | 99 | 99
Cc1sc2ncnc(Sc3ccccc3C(=O)O)c2c1C | 137*[activator] | 122*[activator] | 145*[activator] | 134*[activator] | 132*[activator] | 124*[activator]
Oc1ccc(/C=N/Nc2nc(-c3ccc(Cl)cc3)cc(C(F)(F)F)n2)cc1 | 100 | 100 | 102 | 98 | 98 | 99
O=C(OCCCN=C1NS(=O)(=O)c2ccccc21)c1ccc([N+](=O)[O-])cc1 | 93 | 100 | 95 | 96 | 93 | 95
NC(=O)c1cc2nc(-c3ccco3)cc(C(F)(F)F)n2n1 | 64* | 92 | 68* | 63* | 81 | 65*
Cc1ccccc1Nc1nc(NCc2ccco2)c2ccccc2n1 | 100 | 99 | 100 | 101 | 98 | 102
CCN1/C(=C/C=C/C=C/c2sc3ccccc3[n+]2CC)Sc2ccccc21 | 63* | / | 89 | 57* | ? | 51*
COc1ccc(-c2cc(C#N)nc(N3CCNCC3)n2)cc1 | 131*[activator] | 113 | 131*[activator] | 127*[activator] | 131*[activator] | 125*[activator]
OCC1(Cc2ccccc2)CCCN(Cc2ccn[nH]2)C1 (stereo unspecified) | 97 | 100 | 97 | 98 | 95 | 96
Cc1cc(C)n2ncc(C(=O)O)c2n1 | 78* | 92 | 92 | 80 | 94 | 82
COc1ccc(CNCC(O)(c2ccc(F)cc2)c2ccc(F)cc2)cc1 | 104 | 101 | 103 | 102 | 100 | 99
Cc1[nH]n2c(=O)c3c(nc2c1-c1ccc(F)cc1)CCCC3 | 87 | 92 | 81 | 87 | 88 | 87
CC(OC(=O)C1CC1)C(=O)Nc1ccc([N+](=O)[O-])cc1Cl (stereo unspecified) | 96 | 97 | 97 | 97 | 96 | 99
SMILES | Cdc42 wt GTP | Rab7 wt GTP bind | Rac1 wt modul | Rab2A wt mod | Rac1 mut GTP | HRas wt GTP bind
CC(=O)NNc1nc(-c2ccccc2)c2cc(Br)ccc2n1 | 101 | 100 | 105 | 102 | 98 | 100
Cc1cc(NS(=O)(=O)c2ccccc2)c(C)c(Cl)c1O | 106 | 98 | 105 | 101 | 103 | 101
CCOC(=O)Cc1csc(NC(=O)CSc2nc(-c3ccccc3)c(C#N)c(=O)[nH]2)n1 | 84 | 86 | 88 | 85 | 79* | 84
Cc1ccc(C)c(N2CCN(C(=O)CN(C)S(=O)(=O)c3ccc4c(c3)CCC(=O)N4)CC2)c1 | 76* | 84 | 79* | 77* | 80 | 82
O=C(Cn1cnc2c(nnn2Cc2ccccc2F)c1=O)NCC1CCCO1 (stereo unspecified) | 118 | 109 | 120*[activator] | 126*[activator] | 104 | 109
Cc1cc(=O)oc2cc(OC(=O)c3cncc(Br)c3)ccc12 | 100 | 92 | 96 | 96 | 92 | 94
CCN1C(c2ccccc2)=C(c2ccccc2)S/C1=C/C=C1\SC(=S)N(C)C1=O | 67* | 72* | 71* | 71* | 69* | 66*
CC(=O)c1cc2c(cc1NC(=O)c1cccc(S(=O)(=O)N3CCN(C)CC3)c1)OCO2 | 83 | 98 | 78* | 82 | 89 | 84
CC(C)Cc1nc2oc3c(Cl)ncnc3c2c2c1CCC2 | 100 | 97 | 101 | 99 | 99 | 101
Cc1ccc(C)n1-c1nccc(-c2ccco2)n1 | 97 | 104 | 102 | 101 | 95 | 98
CC(=O)Nc1ccc(/C=N/NC(=O)CCN2CCN(c3ccccc3)CC2)cc1 | 76* | 88 | 74* | 75* | 87 | 79*
Cc1ccc(-c2csc3nc4c5ccccc5c(NCCCN(C)C)nn4c(=O)c23)cc1 | 72* | 90 | 79* | 77* | 89 | 73*
Cc1ccccc1Nc1n[nH]c(C)c1[N+](=O)[O-] | 98 | 98 | 99 | 99 | 100 | 97
Nc1[nH]n2c(=O)cc(-c3ccccc3)nc2c1N=Nc1ccccc1 | 95 | 97 | 98 | 94 | 94 | 95
Nc1c(C(=O)C2CC2)sc2nc(-c3cccs3)cc(C(F)(F)F)c12 | 109 | 116 | 120*[activator] | 117 | 103 | 110
CC(C)CCn1c(CN2CCN(Cc3ccccc3)CC2)nc2c1c(=O)n(C)c(=O)n2C | 156*[activator] | 105 | 159*[activator] | 123*[activator] | 120*[activator] | 116
